“And” between values parts separate entries of the source, which are not always exact repeats. Equal values may be shown once. The source made the active and inactive calls. Unless noted, the rule behind the calls is not given here.
Experiments:
[1] = signal quenchers or enhancers, Cy5 substrate/SSB – biochemical, NIH Clinical Collection, E. coli SSB, artefact control for HCV NS3 helicase inhibitor project (AID 743268); settings: Cy5-oligo bound E. coli SSB, fluorescence interference
[2] = tested on: Hepatitis C virus NS3 helicase; experiment: blockers of NS3h binding to DNA – biochemical, fluorescence polarization, NIH Clinical Collection, primary screen (AID 743270); settings: NS3 helicase binding to Cy5-dT15 DNA, stronger effect = higher value, concentration not given here
[3] = molecular target: Single-stranded DNA-binding protein (Escherichia coli (strain K12)) (UniProt P0AGE0); experiment: SSB-ssDNA binding inhibitors – biochemical, fluorescence polarization, NIH Clinical Collection, counter-screen for HCV NS3 helicase inhibitor project (AID 743271; in the data active = inhibition above about 28%); settings: E. coli SSB-DNA binding, stronger effect = higher value, concentration not given here
[4] = compounds distorting NS3 helicase fluorescence signal – biochemical, NIH Clinical Collection, artefact control for HCV NS3 helicase inhibitor project (AID 743272); settings: fluorescence interference counterscreen, HCV NS3 helicase assay; stronger effect = lower value;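 note: HCV NS3 helicase with a Cy5 labelled single stranded DNA probe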
[5] = tested on: Neuropilin-2 / VEGF-C interaction (human); experiment: small molecules blocking Neuropilin-2/VEGF-C interaction – biochemical, microplate binding format, z-score (AID 743281); settings: microplate NRP2/VEGF-C binding assay; stronger effect = lower value
[6] = modulation of C. elegans fzo-1 (AID 1259413);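 note: fzo-1 mutant C. elegans worms in liquid wells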; settings: C. elegans fzo-1 modulator screen, mean read-out; stronger effect = higher value
[7] = MELAS cybrid and Rieske KO viability enhancers – cell-based, MELAS cybrids, Rieske KO mouse fibroblasts, CellTiter-Glo, primary screen (AID 1508586;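 active = mean z-score across replicates of 1.96 or higher in either the MELAS or the Rieske mutant cell line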;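 note: z relative to plate mean and SD of compound and empty wells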); settings: low glucose
[8] = galactose survival enhancers in mitochondrial complex I cybrids – cell-based, galactose medium, ATP luminescence, primary screen (AID 1645843;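 active = z-score of at least 1.8 in each of two replicates, scored against plate mean and spread of sample wells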;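 note: positive z means more ATP and so rescue of galactose-driven cybrid death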); settings: complex I mutant cybrid cells, 72 h, stronger effect = higher value
[9] = viability loss with induced miR-34 in A549 – imaging, A549 dox-inducible miR-34, nuclei and caspase counts, primary screen (AID 1347080;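 active = compounds whose cell count with miR-34 switched on is under 0.7 times the count with it off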); settings: A549 miR-34 inducible, Hoechst nuclei count, 48 h
[10] = P. berghei load reduction in hepatocytes – cell-based, HepG2, luciferase luminescence, HepG2 viability, primary screen (AID 624349; in the data active = parasite load remaining mostly below about 12%, no sharp cut-off; inactive = mostly above about 10%;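 note: 100% = mean of DMSO negative control wells on the same plate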); settings: P. berghei liver stage in HepG2, luciferase luminescence, concentration not given here; parasite load remaining: stronger effect = lower value; viability: measured here: HepG2 viability without parasites
[11] = stronger effect = lower value, cell number ratio, induced over uninduced
[12] = measured here: relative caspase fold change +Dox/-Dox
[13] = measured here: total cells with miR-34 induction, stronger effect = lower value
[14] = measured here: total cells without miR-34 induction

SMILES | fluorescence ratio [1] | inhibition [2] | inhibition [3] | fluorescence ratio [4] | z-score [5] | mean signal [6] | z-score ([7]; MELAS cybrid survival, CellTiter-Glo 48 h, stronger effect = higher value) | z-score ([7]; Rieske KO mouse fibroblast survival, CellTiter-Glo 72 h) | z-score [8] | outcome [5] | fold change [9, 11] | fold change [9, 12] | cell count [9, 13] | cell count [9, 14] | parasite load remaining [10] | viability [10]
CC(=O)N1CCN(c2ccc(OC[C@H]3CO[C@](Cn4ccnc4)(c4ccc(Cl)cc4Cl)O3)cc2)CC1 | 0.93 (inactive) | 4.36% (inactive) | 13.8% (inactive) | 0.91 (inactive) | 0.168 (inactive) | 283 (inactive) | 1.22 (inactive) and -0.0928 (inactive) | 0.853 and 1.14 | -1.2 (inactive) and -0.985 (inactive) and -1.05 (inactive) | – | – | – | – | – | – | –
CCCN1CC(CSC)CC2c3cccc4[nH]cc(c34)CC21 (stereo not drawn) | – | – | – | – | – | 184 (inactive) | – | – | -0.235 (inactive) | inactive | 0.922 (inactive) | 1.17 | 9040 | 9810 | – | –
CN1CCN(c2nc3cc(C(F)(F)F)ccc3n3cccc23)CC1 | 0.95 (inactive) | -10.7% (inactive) | 1.97% (inactive) | 0.95 (inactive) | -0.53 (inactive) | 175 (inactive) | – | – | -0.85 (inactive) and -1.01 (inactive) | – | 1 (inactive) and 0.87 (inactive) | 1.47 and 0.615 | 7250 and 7950 | 7230 and 9140 | 58.1% (inactive) | 68%
CC(=O)OCC(=O)C12OC(C)(C)O[C@@H]1C[C@H]1[C@@H]3C[C@H](F)C4=CC(=O)C=CC4(C)[C@@]3(F)[C@@H](O)CC12C (stereo partly drawn) | – | – | – | – | – | 228 (inactive) | – | – | – | – | – | – | – | – | – | –
Cc1sc(N)c(C(=O)c2cccc(C(F)(F)F)c2)c1C | 0.94 (inactive) | -3.71% (inactive) | -1.97% (inactive) | 0.97 (inactive) | 0.715 (inactive) | 276 (inactive) | – | – | 1.27 (inactive) and 1.38 (inactive) | – | 0.904 (inactive) and 0.931 (inactive) | 0.769 and 0.712 | 8250 and 8560 | 9130 and 9190 | 28.2% (inactive) | 69.8%
